A selection: hits, their analogues and other compounds. The true share with any hit is near 4.3%.
NALP1 inh: blocks the NALP1 inflammasome reconstituted in yeast; S. cerevisiae NALP1/ASC/caspase-1 growth, X-gal OD620, 72 h; inhibition, % at 10 µM; 280,000 tested, 0.61% active; AID 2071; in the data active = inhibition mostly above about 24%, no sharp cut-off; inactive = mostly below about 32%
dFosB act-1: mouse delta FosB homodimer activation; 340,000 tested, 0.99% active; activation, % at 25 µM; P13346; purified delta FosB, TAMRA-CDK5 oligo fluorescence polarization; percent of positive-control signal above neutral wells;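 active = mean activation above about 17%, with every replicate also reaching it, limit read from the data, passing the limit was not always enough; inconclusive = only one of the two conditions met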
Target sequence (P13346 whole entry, looked up): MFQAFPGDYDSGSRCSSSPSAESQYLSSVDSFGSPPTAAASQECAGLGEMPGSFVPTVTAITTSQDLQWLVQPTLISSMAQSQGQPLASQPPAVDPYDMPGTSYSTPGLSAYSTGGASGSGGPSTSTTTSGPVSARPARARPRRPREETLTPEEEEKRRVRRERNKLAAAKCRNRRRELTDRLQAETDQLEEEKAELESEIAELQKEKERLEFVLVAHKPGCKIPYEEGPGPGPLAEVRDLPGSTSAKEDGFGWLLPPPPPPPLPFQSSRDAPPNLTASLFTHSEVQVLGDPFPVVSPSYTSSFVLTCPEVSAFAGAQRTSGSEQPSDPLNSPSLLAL
UBC13 polyUb: human UBC13 polyubiquitination inhibition; UBC13 polyubiquitin chain formation, TR-FRET; inhibition, % at 20 µM; 330,000 tested, 0.47% active; AID 485273; in the data active = inhibition above about 45%, passing the limit was not always enough; inconclusive = no clear call, values can overlap the other calls
Target sequence (P61088 whole entry, looked up): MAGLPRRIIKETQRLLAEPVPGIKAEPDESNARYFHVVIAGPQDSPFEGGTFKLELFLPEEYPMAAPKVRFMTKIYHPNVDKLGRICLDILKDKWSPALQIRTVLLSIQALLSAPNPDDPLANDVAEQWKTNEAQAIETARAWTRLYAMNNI
CR mimetic SO: yeast age-related superoxide inhibition as caloric restriction mimetic; S. cerevisiae aged cells, superoxide DHE fluorescence; stronger effect = lower value; 330,000 tested, 0.18% active; AID 2690; superoxide response (% of plate mean), % at 10 µM;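 active = superoxide response under a set limit, about three screen SD below normal, cut at about 65% in these data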;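 note: yeast aged for seven days with compound at 30 °C before DHE staining; 100% = average MFI of all compound-treated wells on the plate with controls excluded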
NR3A LBD binder: modulates the human NR3A ligand-binding domain | NR3A LBD differential scanning fluorimetry, Tm shift; 0% = protein alone, 100% = glycine-bound protein | Tm shift relative to glycine control, % at 25 µM | 340,000 tested, 2.5% active | AID 1259313;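 active = melting temperature shift of at least 10% of the positive control shift, at one fixed dose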
dFosB act-2: enhances mouse delta FosB homodimer binding to DNA; activation, % at 24.9 µM; purified delta FosB, TAMRA-CDK5 oligo fluorescence polarization; normalised: neutral wells 0, positive control 100; 2,400 tested, under 10 active; shares compounds with dFosB act-1;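 active = highest replicate activation at or above 34% and every replicate reaching that threshold; inconclusive = meets only one of the two criteria; inactive = meets neither criterion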;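 note: higher polarization means more probe DNA bound by delta FosB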
Starred values were filed as active, the others as inactive; ? = inconclusive; . = no result shown.

SMILES	NALP1 inh	dFosB act-1	UBC13 polyUb	CR mimetic SO	NR3A LBD binder	dFosB act-2
CC(SC(C)C(=O)NN=Cc1cccc(F)c1)C(=O)NN=Cc1cccc(F)c1 (configuration not stated)	.	28*	.	.	-2	1
CCc1ccc(NC(=O)CCCNC(=O)Cn2cnc3sc(C)c(C)c3c2=O)cc1	-88	32*	0	110	-3	0
Nc1nc2ncc(-c3ccsc3)c(N)n2n1	-13	9	12	90	1	.
C=CCOc1ccc(/C=C/C(=O)OCC(=O)N(C)CC(=O)Nc2ccc(F)cc2)cc1	.	2	-4	86	0	.
Cc1cccc(NC(=O)NNC(=O)COc2ccc(Cl)cc2)c1	12	35*	0	105	2	2
Cc1cc(C)c2c(c1)/C(=N\N=c1\sc3ccccc3n1C)C(=O)N2	.	-15	-121	104	-2	.
CN1C(C(=O)Nc2cccc(O)c2)=CC(c2ccco2)=NS1(=O)=O	7	-1	-2	105	-5	.
COCCN1C(=O)c2oc3ccccc3c(=O)c2C1c1ccc(OC)c(OC)c1 (configuration not stated)	23	0	-6	95	-2	.
Cc1ccc(-c2ccc(CCC(=O)O)n2-c2ccc(C(=O)O)cc2)cc1	16	3	-5	84	0	.
CCOC(=O)CSc1nnc(-c2c[nH]c3ccccc23)o1	12	-1	3	102	-1	.
O=C(O)C(Cc1ccccc1N(CCO)CCO)N1C(=O)c2ccccc2C1=O (configuration not stated)	.	0	.	.	2	.
O=C(CCC(=O)Nc1ccccc1Cl)NNC(=O)COc1ccc([N+](=O)[O-])cc1	.	17*	0	106	0	-2
CCN(CC)S(=O)(=O)c1ccc2[nH]c(=O)c3ccccc3c2c1	8	2	3	101	-1	.
COc1ccc(S(=O)(=O)NC2CC(=O)N(c3ccccc3)C2)cc1C (configuration not stated)	.	-3	0	114	3	.
C[C@@]12C(=O)Nc3ccc(Br)cc3C(=O)N1[C@H]1c3cc(Br)ccc3OC[C@@H]1[C@@H]2c1ccccc1	.	38*	-22	105	0	-7
O=C(Nc1ccc(Cl)cc1)c1cnc(-c2ccccc2)nc1-c1ccccc1	19	22*	-24	99	7	1
Cc1cccc(NC(=O)CSCC(=O)Nc2cccc3ncccc23)c1	.	2	-2	95	0	.
COc1ccccc1NC(=O)Cn1cnc2sc(C)c(S(=O)(=O)N3CCCCC3)c2c1=O	22	-9	-2	107	-9	.
CCN(c1ccccc1)S(=O)(=O)c1ccc(C(=O)N2CCN(c3ccccc3)CC2)cc1	.	-8	7	88	-13	.
O=C(Cn1nc(-c2ccc3c(c2)OCCO3)ccc1=O)Nc1ccc(-n2cnnn2)cc1	16	81*	-1	103	2	6
Cc1cc(NCCCn2ccnc2)n2nc(-c3ccc(Cl)cc3)cc2n1	3	5	3	97	-3	.
COc1ccc(C(=O)Nc2ccccc2-c2nnn(CC(=O)Nc3ccc4c(c3)OCCO4)n2)cc1	33	33*	-3	94	8	2
O=C(CCN1C(=O)C2CC=C(Cl)CC2C1=O)NCc1ccccc1 (configuration not stated)	0	9	4	92	1	.
CCOc1cc2[nH]c(=S)n(CCc3ccc(OC)c(OC)c3)c(=O)c2cc1OCC	-11	-1	2	113	4	.
COc1cccc(NC(=O)Nc2cc(NC(=O)Nc3cccc(OC)c3)c(C)nc2C)c1	37	18*	-3	99	3	2
SMILES	NALP1 inh	dFosB act-1	UBC13 polyUb	CR mimetic SO	NR3A LBD binder	dFosB act-2
NC(=O)Nc1ccc(C(=O)OCC(=O)Nc2sccc2C(N)=O)cc1	.	17*	12	.	32*	-7
O=C(CN1CCN(CC(=O)Nc2ccc3c(c2)OC2(CCCCC2)O3)CC1)Nc1cccc(F)c1	.	-9	.	.	-7	.
O=C(Nc1csc([N+](=O)[O-])c1)Nc1c(Cl)cccc1Cl	.	-3	-1	100	-1	.
COC(=O)COc1ccc(/C=C2\SC(=O)N(CC(=O)Nc3ccccc3F)C2=O)cc1	27	33*	-12	103	0	-2
COc1cc(NC(=O)c2cc(-c3ccc4c(c3)OCO4)on2)cc(OC)c1OC	8	-4	5	101	0	.
NC(=O)CC(NC(=O)Cc1cccc2ccccc12)c1ccc(NCc2ccccc2)c([N+](=O)[O-])c1 (configuration not stated)	.	47*	-37	107	2	2
O=C1CC(C(=O)Nc2ccc(Cl)c(Cl)c2)S/C(=N\N=C\c2ccco2)N1 (configuration not stated)	.	32*	-18	110	6	0
O=C(CSc1nnc(-c2ccc(Br)cc2)o1)Nc1cccc2ccccc12	14	30*	1	91	0	0
CC(=O)Nc1ccc2nc(NC(=O)c3cccs3)sc2c1	.	22*	-10	90	7	-2
CCCn1c(SCC(=O)NCC(=O)Nc2ccc(F)c(F)c2F)nc2ccccc2c1=O	.	26*	7	93	0	2
O=C(Nc1cccc([N+](=O)[O-])c1)Nc1cnccn1	7	27*	4	110	-3	-6
CCn1c(/C=C/N(C(C)=O)c2ccccc2)[n+](CC)c2ccc(Cl)cc21	22	-4	-4	109	4	.
O=C(NC1CCCCC1)C(c1ccc(F)cc1)N(Cc1cccs1)C(=O)CN1C(=O)c2ccccc2S1(=O)=O (configuration not stated)	16	29*	-6	102	-2	0
O=C(CN1C(=O)S/C(=C\c2ccc(Cl)cc2)C1=O)NNC(=O)c1ccccc1O	12	26*	.	93	-8	2
COc1cc(/C=C/C(=O)Nc2cccnc2)cc(OC)c1OC	25	18*	-2	104	-1	5
Cc1ccc(S(=O)(=O)N2CCC(C(=O)N[C@H](C(=O)NCc3ccco3)C(C)C)CC2)cc1	11	18*	-10	103	1	-7
C#CCOCCOCCOCCNc1nc(N2CCN(C(=O)C([C@@H](C)O)n3cc([C@@H](N)CCCCN)nn3)CC2)nc(N2CCN(C(=O)[C@H](CCC(=O)O)n3cc([C@@H](N)[C@H](C)CC)nn3)CC2)n1 (some centres not stated)	.	-15	13	98	1	.
Cc1ccc(NC(=O)NNC(=O)COc2ccc([N+](=O)[O-])cc2)cc1C	24	32*	-10	77	2	-10

Source: PubChem
